Source: PubChem
In the library only some 21% were active in any assay of this set; here they are far more common.
Pf growth 48h – inhibits P. falciparum growth in the first generation, 48 h; P. falciparum luciferase growth in erythrocytes, 48 h; Potency, µM (series often up to 28.7 µM), for the others: top-dose activity change, negative = inhibition, usual class: inhibitors; hit rate 5.9% among 310,000; active means well fitted inhibition curve with a large enough effect; inconclusive means small, poorly fitted or top-dose-only effect, or another doubt; inactive means no such curve, though single readings can be large or run the other way; further: potency means the concentration at half of the fitted maximal effect; on the % scale 0 is the no-effect control and ±100 the full control effect
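Luminescence readout; reporter = integrated firefly luciferase in P. falciparum. RBC culture at 2% hematocrit, 0.1% parasitemia final, 37 C/5% CO2; decreased signal taken as growth inhibition.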
SARS PLP yeast – blocks SARS-CoV papain-like protease in a yeast assay; Potency, µM (doses to about 32.9 µM), without a hit: at the highest dose activity, positive = growth rescue, most hits filed as activators; S. cerevisiae expressing SARS-CoV PLpro, growth rescue; hit rate 0.19% among 330,000; further: potency means the concentration at half of the fitted maximal effect; 0% is about no effect; nearly all actives have a fitted effect of over 55% in size
Shiga inhibitor – Shiga toxin inhibition. Vero cells, Shiga toxin protein synthesis inhibition reporter. inhibition, % at 38.7 µM. hit rate 9.2% among 290,000. AID 2315; in the data active means inhibition mostly above about 28%, no sharp cut-off; inactive means mostly below about 43%; further: 0% is about no effect
Pf growth 96h – inhibits malaria parasite growth, 96 h. P. falciparum luciferase reporter growth, 96 h. Potency, µM (top dose mostly 28.7 µM), for inactives: at the top dose activity change, negative = inhibition, hits mostly inhibitors. hit rate 6.9% among 320,000. AID 504834; active means well fitted inhibition curve with a large enough effect; inconclusive means small, poorly fitted or top-dose-only effect, or another doubt; inactive means no such curve, though single readings can be large or run the other way; further: potency means the concentration at half of the fitted maximal effect; on the % scale 0 is the no-effect control and ±100 the full control effect
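Compounds incubated with erythrocytes infected by luciferase-expressing P. falciparum (2% hematocrit, 0.05% parasitemia final) for 96 hours, 37 C in 5% CO2. Growth inhibition scored as decreased luciferase luminescence.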
NS1 function inh – blocks influenza NS1 protein function | Potency, µM (titrated, usually from 46.1 µM), without a hit: at the top dose activity, positive = more growth | hit rate 0.4% among 270,000 | AID 2326; further: potency means the concentration at half of the fitted maximal effect; actives are rising curves; nearly all actives have a fitted effect of over 50% in size
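Read-out: OD600 growth recovery of NS1-expressing budding yeast. Cells grown overnight at 30C in -URA glucose medium, washed, resuspended and diluted 1:100 in 2% galactose assay medium, pH 6.0. Same strain lacking NS1 served as positive control.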
CHX counter – counter-screen hit for Shiga toxin inhibitors, cycloheximide; AID 2314; hit rate 12% among 300,000; cell reporter, cycloheximide protein synthesis inhibition counterscreen; max response, %; in the data active means max response mostly above about 13%, no sharp cut-off; inactive means mostly below about 14%; further: read at 38.3 µM for the half of the compounds with a filed dose; 0% is about no effect
Active calls of the source: *; i = inactive; u = inconclusive; x = no result shown; [ ] = dose if it differs, or a comment. Unless noted, the call rests on the fitted dose curve.

SMILES	Pf growth 48h	SARS PLP yeast	Shiga inhibitor	Pf growth 96h	NS1 function inh	CHX counter
CN(C)CC#CCOC(c1ccccc1)c1ccccc1	-30%	-1%	5	33%	2%	1
CCCCCCCCCCCC(=O)OCC(O)C1OCC(O)C1O (stereo not drawn)	-10%	x	x	-6%	x	x
COc1ccc(OCCCC(=O)Nc2nc(-c3ccccn3)cs2)cc1	u	5%	8	u	3%	4
CC(C)(C)C(=O)N1CCN(c2ccc(Cl)cc2[N+](=O)[O-])CC1	24%	-47%	33*	36%	-42%	25*
COc1ccc(CNC(=O)c2ccc(Cn3nc(C)c([N+](=O)[O-])c3C)o2)cc1	u	-7%	25	36%	-60%	-1
COC(=O)c1ccc(COc2ccc3c(c2)CCC3)o1	55%	-1%	117*	i	-34%	54*
[O-][n+]1c2c(c3c4non(O)c4ccc31)CCCC2	x	-51%	-17	12µM*	-116%	-6
C[n+]1cccc(C(=O)N/N=C/c2ccc3c(c2)OCO3)c1	-1%	0%	-6	-27%	-4%	-6
Cc1[nH]c(C)c(S(=O)(=O)N2c3ccccc3CC2C)c1C(=O)N1CCCCC1 (stereo not drawn)	-11%	1%	-2	15µM*	-7%	-3
COc1ccc(OCC(O)CNC(=O)c2sccc2Cl)cc1 (stereo not drawn)	21%	-1%	16	68%	-8%	20*
CC(C)(CNC(=O)c1cc([N+](=O)[O-])ccc1N1CCC(Cc2ccccc2)CC1)N1CCOCC1	9.3µM*	-1%	x	u	x	x
COc1cccc(C2C3=C(N=c4s/c(=C\c5cccc(O)c5)c(=O)n42)c2ccccc2CC3)c1OC (stereo not drawn)	2.3µM*	-14%	-6	u	u	-1
Oc1c(Br)cc(Br)cc1CNn1cnnc1	-11%	3%	-10	u	-1%	-6
CCCCC1=CC2=CC(=O)C(C)(OC(=O)CC)C(=O)C2=CN1c1ccc(OC)cc1 (stereo not drawn)	12µM*	-6%	-5	9.3µM*	16%	0
CCc1cc(=O)oc2c3c(cc(OCC(=O)Nc4cccnc4)c12)OC(C)(C)CC3	2.1µM*	-14%	-1	2.9µM*	-23%	1
Cc1csc(NC(=O)c2nc3nc(C)cc(C)n3n2)n1	103%	2%	49	24%	-9%	48*
COC(=O)c1ccccc1NC(=O)c1nc(S(=O)(=O)Cc2ccccc2)ncc1Cl	18%	-7%	-2	u	4%	-10
CSc1nnc(NC(=O)c2ccc(S(=O)(=O)N(C)C)cc2)s1	469%	-3%	28*	235%	x	25*
O=C(NCCOc1ccc(Cl)cc1)c1ccco1	-3%	-4%	11	2.1µM*	-28%	2
CCOc1ccc(S(=O)(=O)NCC(c2ccc3c(c2)OCO3)N2CCN(C)CC2)cc1 (stereo not drawn)	-29%	13%	x	1%	x	x
CSc1ccccc1OCc1cc(C(=O)NC(C)Cn2cncn2)no1 (stereo not drawn)	0%	-3%	18	10%	1%	13*
CC(=O)Nc1ccc(NC2=C(Cl)C(=O)c3ccccc3C2=O)cc1	0%	1%	39	18%	x	18
COc1ccc(-c2cc(C(=O)N3CCOCC3)c3cc(C)ccc3n2)cc1	23%	-5%	44	x	-32%	9
Nc1nc(SCc2ccc([N+](=O)[O-])cc2)nc2nc3c(cc12)CCCC3	u	-8%	-12	1.5µM*	24%	-2
COc1cccc(C(=O)Nc2nnc(-c3ccccc3)s2)c1OC	88%	-8%	41*	185%	-22%	43*
SMILES	Pf growth 48h	SARS PLP yeast	Shiga inhibitor	Pf growth 96h	NS1 function inh	CHX counter
c1ccc(C2[C@H]3CN(CC4CCCCC4)[C@H](c4ccccc4)C34CC2(c2ccccc2)C4)cc1 (stereo partly drawn)	u	-4%	13	u	11%	-3
CNC(=O)c1[nH]cnc1C(=O)N[C@@H](Cc1ccccc1)C(=O)OC(C)(C)C	0%	0%	-12	-4%	4%	0
Cc1c(/C=C2\SC(=Nc3cccc(C(=O)O)c3)NC2=O)c2ccccc2n1C	10%	2%	9	21%	5%	10
CCOC(=O)N/N=C/c1ccc(C)o1	11%	3%	5	36%	8%	2
Cc1cc(-c2nnc3n2N=C(c2ccccc2Br)CS3)n[nH]1	u	1%	-22	12µM*	2%	-3
CCC(Oc1ccccc1)C(=O)N1CCN(S(=O)(=O)c2ccccc2)CC1 (stereo not drawn)	u	2%	x	-16%	x	x
CC(C)C(NC(=O)c1ccccc1F)C(=O)NCc1ccc(F)cc1 (stereo not drawn)	7%	1%	-8	21%	-1%	-5
CC1CCN(CCCNC(=O)c2ccc(Cn3c(=S)[nH]c4ccc(Br)cc4c3=O)cc2)CC1	13µM*	-1%	-11	16%	x	-3
CCN(CC)S(=O)(=O)c1cccc(-c2nnc(SCCOc3ccccc3)o2)c1	x	-12%	28	-45%	-18%	-2
Cc1ccc(N(C(=O)c2csnn2)C(C(=O)NC(C)(C)C)c2cccnc2)cc1 (stereo not drawn)	149%	0%	-9	u	1%	5
COc1ccccc1OC(=O)c1ccc2nsnc2c1	24%	-11%	15	0%	-1%	9.9*
COc1cccc(/C=C/C(=O)OCC(=O)NC2CC2)c1OC	x	-4%	x	x	x	x
Cc1ccc(S(=O)(=O)NCC(=O)NC2CC2)cc1	13%	-6%	-9	-63%	0%	-1
Cc1ccccc1OCC(=O)Nc1ccccc1-c1ccccc1NC(=O)COc1ccccc1C	8.3µM*	5%	-4	9.3µM*	-17%	-5
CC(=O)c1sc(-c2ccccc2)cc1N	62%	-2%	35	93%	-4%	14
CNC(=O)CSc1nnc(C2CC2)n1-c1ccccc1	9%	2%	-13	21%	x	1
Cc1ccc(Sc2ncccc2C(=O)NCC(c2ccc(F)cc2)N2CCOCC2)c(C)c1 (stereo not drawn)	u	1%	x	u	x	x
COc1ccc(-c2cc(C(=O)Nc3c(C)n(C)n(-c4ccccc4)c3=O)c3ccccc3n2)cc1	u	-3%	4	-11%	-1%	-3
CCOCCCNC1=C(Cl)C(=O)c2ccccc2C1=O	3.7µM*	-5%	72*	u	-54%	36*
COC(/C=C/Nc1ccc(OC)cc1)=C(C#N)C#N	u	-6%	18	174%	4%	-2
COc1ccc(-c2nc(N/N=C(\C)c3ccc(O)cc3)c3ccccc3n2)cc1	u	0%	72*	-98%	24%	29*
CC1CCN(C(=S)c2ccc(N(C)C)cc2)CC1	6%	0%	62*	-4%[5.75 µM]	0%	15
